The source made the active and inactive calls.
Experiments:
[1] = small molecules captured by biotinylated probe aFSTL3 – biochemical, small-molecule microarray, fluorescence 635/667, stem cell growth factor project, primary screen (AID 1064); conditions: higher = more signal;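 also: measures binding of the biotinylated anti-FSTL3 antibody to printed compounds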
[2] = binders from COS7 lysate, DM2A8 probe, primary screen, torsin A project, cell lysate, small-molecule microarray, fluorescence 635/667 (AID 1065); conditions: higher = more signal, COS7 lysate expressing mutant human TOR1A
[3] = small molecules captured by biotinylated probe aFGF2 – biochemical, small-molecule microarray, fluorescence 635/667, stem cell growth factor project, primary screen (AID 1067); conditions: higher = more signal;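 also: measures binding of biotinylated aFGF2 protein to printed compounds on slides; z-score merges feature fluorescence and signal-to-noise across triplicate slides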
[4] = small molecules captured by biotinylated probe aFGF10 – biochemical, small-molecule microarray, fluorescence 635/667, stem cell growth factor project, primary screen (AID 1071); conditions: higher = more signal;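 also: score merges 667 nm spot intensity and signal to noise from triplicate slides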
[5] = target: Neurogenic locus notch homolog protein 2 (Homo sapiens) (UniProt Q04721); assay: small molecules binding Notch2 protein – biochemical, small-molecule microarray, 635 nm fluorescence, stem cell growth factors, primary screen (AID 1073); conditions: higher = more signal
[6] = target: Pro-neuregulin-1, membrane-bound isoform (Homo sapiens) (UniProt Q02297); assay: small molecules binding neuregulin-1 protein – biochemical, small-molecule microarray, fluorescence 635/667, psychiatric disease protein project, primary screen (AID 1075); conditions: NRG1 binding, 635 nm fluorescence, higher = more signal;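 also: score combines 667 nm spot fluorescence with signal to noise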
[7] = test system: Neuregulin-1 EGF-like domain; assay: small molecules binding NRG1 EGF domain – biochemical, small-molecule microarray, 635 nm fluorescence, primary screen (AID 1081); conditions: higher = more signal;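 also: binding of the protein to compounds printed on small-molecule microarray slides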
[8] = FRG1 expression reporter modulators in myotubes – cell-based, C2C12 myotubes, firefly/Renilla luciferase, luminescence, FRG1 inhibition for FSHD, primary screen (AID 1084); conditions: FRG1 promoter luciferase, higher = more signal, called active from +8 up or from −8 down
[9] = small molecules captured by biotinylated probe aFST – biochemical, small-molecule microarray, fluorescence 635/667, stem cell growth factor project, primary screen (AID 1086); conditions: higher = more signal;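 also: score merges 667 nm fluorescence with signal-to-noise of each printed compound spot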
[10] = binders of probe aHhip on microarray, primary screen, stem cell growth factor project, biochemical, small-molecule microarray, fluorescence 635/667 (AID 1087); conditions: higher = more signal;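 also: score merges spot fluorescence at 667nm with spot signal to noise ratio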
[11] = test system: PRMT1 (protein arginine N-methyltransferase 1); assay: small molecules binding arginine methyltransferase PRMT1 – biochemical, small-molecule microarray, 635 nm fluorescence, primary screen (AID 1088); conditions: higher = more signal;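 also: binding of Prmt1 protein to compounds spotted on small-molecule microarray slides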
[12] = growth effects on S. cerevisiae YJM789 – YJM789 clinical isolate, OD600, 24 h, basal, primary screen (AID 1089); conditions: higher = more signal, called active from +8 up or from −8 down;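 also: growth of clinical yeast isolate S. cerevisiae YJM 789 seeded 1000 cells per well; test concentration not given here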
[13] = S. pombe growth modifiers, basal conditions – strain 972, OD600, 24 h, no modulator, primary screen (AID 1090);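 also: basal condition with compound alone and no growth modifier present; test concentration not given here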; conditions: S. pombe 972 growth, higher = more signal, called active from +8 up or from −8 down
[14] = budding yeast growth modifiers under rapamycin – strain BY4716, OD600, 96 h, primary screen (AID 1091); also: test concentration not given here; conditions: S. cerevisiae BY4716 + rapamycin, higher = more signal, called active from +8 up or from −8 down
[15] = target: Torsin-1A-interacting protein 2 (Homo sapiens) (UniProt Q8NFQ8); assay: small molecules binding lysate-expressed LULL1 – cell lysate, human LULL1 lysate, 635/667 nm fluorescence, primary screen (AID 1092); conditions: small-molecule microarray, hLULL1 lysate binding, 635 nm fluorescence; higher = more signal;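 also: probe is lysate of COS7 cells overexpressing human LULL1; score merges per-feature 667 nm fluorescence with signal-to-noise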
[16] = optical density change of DRC41 E. coli – strain DRC41, OD650, 24 h, E. coli filamentation project, primary screen (AID 1093);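 also: MC1000 strain lacking acrAB efflux and sulA so SOS filamentation is blocked; test concentration not given here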; conditions: E. coli DRC41 growth, higher = more signal, called active from +8 up or from −8 down
[17] = probe aLefty2 binding to arrayed compounds – biochemical, biotinylated probe, 635/667 nm fluorescence, primary screen (AID 1094); conditions: small-molecule microarray, higher = more signal;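 also: score merges spot fluorescence near 667 nm with spot signal-to-noise ratio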
[18] = test system: Noggin (protein binding on small-molecule microarray); assay: small molecules binding Noggin protein – biochemical, 635/667 nm fluorescence, primary screen (AID 1095); conditions: 635 nm fluorescence, higher = more signal;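 also: score merges 667 nm feature fluorescence with signal to noise over triplicate slides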
[19] = target: Neurogenic locus notch homolog protein 3 (Homo sapiens) (UniProt Q9UM47); assay: small molecules binding NOTCH3 protein – biochemical, 635/667 nm fluorescence, primary screen (AID 1096); conditions: small-molecule microarray, 635 nm fluorescence, higher = more signal
[20] = probe aEGFR binding to arrayed compounds – biochemical, biotinylated probe, 635/667 nm fluorescence, primary screen (AID 1097); conditions: small-molecule microarray, higher = more signal;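 also: probe is a biotinylated anti-EGFR antibody binding compounds printed on slides; score combines fluorescence near 667 nm and signal to noise of each spot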

Chain of Pro-neuregulin-1, membrane-bound isoform (Homo sapiens) (Q02297 whole entry, looked up, the tested form may be a part, canonical isoform): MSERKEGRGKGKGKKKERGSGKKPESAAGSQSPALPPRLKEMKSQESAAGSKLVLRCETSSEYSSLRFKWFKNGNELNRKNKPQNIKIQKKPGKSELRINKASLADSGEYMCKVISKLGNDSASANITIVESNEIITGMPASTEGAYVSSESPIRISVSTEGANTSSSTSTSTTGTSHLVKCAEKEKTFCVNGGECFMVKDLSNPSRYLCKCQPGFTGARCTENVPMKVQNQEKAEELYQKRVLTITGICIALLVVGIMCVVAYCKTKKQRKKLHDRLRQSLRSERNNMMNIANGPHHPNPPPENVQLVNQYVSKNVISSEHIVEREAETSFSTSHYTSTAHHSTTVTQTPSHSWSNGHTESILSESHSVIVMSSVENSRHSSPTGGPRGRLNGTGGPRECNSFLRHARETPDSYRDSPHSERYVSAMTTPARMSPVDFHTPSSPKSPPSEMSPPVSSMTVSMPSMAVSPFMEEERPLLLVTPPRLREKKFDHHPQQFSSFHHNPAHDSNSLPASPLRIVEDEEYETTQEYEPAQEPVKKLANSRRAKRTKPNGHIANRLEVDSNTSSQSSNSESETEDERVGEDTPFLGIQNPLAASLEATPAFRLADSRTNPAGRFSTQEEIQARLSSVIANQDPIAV
Chain of Neurogenic locus notch homolog protein 2 (Homo sapiens) (Q04721 whole entry, looked up, canonical isoform): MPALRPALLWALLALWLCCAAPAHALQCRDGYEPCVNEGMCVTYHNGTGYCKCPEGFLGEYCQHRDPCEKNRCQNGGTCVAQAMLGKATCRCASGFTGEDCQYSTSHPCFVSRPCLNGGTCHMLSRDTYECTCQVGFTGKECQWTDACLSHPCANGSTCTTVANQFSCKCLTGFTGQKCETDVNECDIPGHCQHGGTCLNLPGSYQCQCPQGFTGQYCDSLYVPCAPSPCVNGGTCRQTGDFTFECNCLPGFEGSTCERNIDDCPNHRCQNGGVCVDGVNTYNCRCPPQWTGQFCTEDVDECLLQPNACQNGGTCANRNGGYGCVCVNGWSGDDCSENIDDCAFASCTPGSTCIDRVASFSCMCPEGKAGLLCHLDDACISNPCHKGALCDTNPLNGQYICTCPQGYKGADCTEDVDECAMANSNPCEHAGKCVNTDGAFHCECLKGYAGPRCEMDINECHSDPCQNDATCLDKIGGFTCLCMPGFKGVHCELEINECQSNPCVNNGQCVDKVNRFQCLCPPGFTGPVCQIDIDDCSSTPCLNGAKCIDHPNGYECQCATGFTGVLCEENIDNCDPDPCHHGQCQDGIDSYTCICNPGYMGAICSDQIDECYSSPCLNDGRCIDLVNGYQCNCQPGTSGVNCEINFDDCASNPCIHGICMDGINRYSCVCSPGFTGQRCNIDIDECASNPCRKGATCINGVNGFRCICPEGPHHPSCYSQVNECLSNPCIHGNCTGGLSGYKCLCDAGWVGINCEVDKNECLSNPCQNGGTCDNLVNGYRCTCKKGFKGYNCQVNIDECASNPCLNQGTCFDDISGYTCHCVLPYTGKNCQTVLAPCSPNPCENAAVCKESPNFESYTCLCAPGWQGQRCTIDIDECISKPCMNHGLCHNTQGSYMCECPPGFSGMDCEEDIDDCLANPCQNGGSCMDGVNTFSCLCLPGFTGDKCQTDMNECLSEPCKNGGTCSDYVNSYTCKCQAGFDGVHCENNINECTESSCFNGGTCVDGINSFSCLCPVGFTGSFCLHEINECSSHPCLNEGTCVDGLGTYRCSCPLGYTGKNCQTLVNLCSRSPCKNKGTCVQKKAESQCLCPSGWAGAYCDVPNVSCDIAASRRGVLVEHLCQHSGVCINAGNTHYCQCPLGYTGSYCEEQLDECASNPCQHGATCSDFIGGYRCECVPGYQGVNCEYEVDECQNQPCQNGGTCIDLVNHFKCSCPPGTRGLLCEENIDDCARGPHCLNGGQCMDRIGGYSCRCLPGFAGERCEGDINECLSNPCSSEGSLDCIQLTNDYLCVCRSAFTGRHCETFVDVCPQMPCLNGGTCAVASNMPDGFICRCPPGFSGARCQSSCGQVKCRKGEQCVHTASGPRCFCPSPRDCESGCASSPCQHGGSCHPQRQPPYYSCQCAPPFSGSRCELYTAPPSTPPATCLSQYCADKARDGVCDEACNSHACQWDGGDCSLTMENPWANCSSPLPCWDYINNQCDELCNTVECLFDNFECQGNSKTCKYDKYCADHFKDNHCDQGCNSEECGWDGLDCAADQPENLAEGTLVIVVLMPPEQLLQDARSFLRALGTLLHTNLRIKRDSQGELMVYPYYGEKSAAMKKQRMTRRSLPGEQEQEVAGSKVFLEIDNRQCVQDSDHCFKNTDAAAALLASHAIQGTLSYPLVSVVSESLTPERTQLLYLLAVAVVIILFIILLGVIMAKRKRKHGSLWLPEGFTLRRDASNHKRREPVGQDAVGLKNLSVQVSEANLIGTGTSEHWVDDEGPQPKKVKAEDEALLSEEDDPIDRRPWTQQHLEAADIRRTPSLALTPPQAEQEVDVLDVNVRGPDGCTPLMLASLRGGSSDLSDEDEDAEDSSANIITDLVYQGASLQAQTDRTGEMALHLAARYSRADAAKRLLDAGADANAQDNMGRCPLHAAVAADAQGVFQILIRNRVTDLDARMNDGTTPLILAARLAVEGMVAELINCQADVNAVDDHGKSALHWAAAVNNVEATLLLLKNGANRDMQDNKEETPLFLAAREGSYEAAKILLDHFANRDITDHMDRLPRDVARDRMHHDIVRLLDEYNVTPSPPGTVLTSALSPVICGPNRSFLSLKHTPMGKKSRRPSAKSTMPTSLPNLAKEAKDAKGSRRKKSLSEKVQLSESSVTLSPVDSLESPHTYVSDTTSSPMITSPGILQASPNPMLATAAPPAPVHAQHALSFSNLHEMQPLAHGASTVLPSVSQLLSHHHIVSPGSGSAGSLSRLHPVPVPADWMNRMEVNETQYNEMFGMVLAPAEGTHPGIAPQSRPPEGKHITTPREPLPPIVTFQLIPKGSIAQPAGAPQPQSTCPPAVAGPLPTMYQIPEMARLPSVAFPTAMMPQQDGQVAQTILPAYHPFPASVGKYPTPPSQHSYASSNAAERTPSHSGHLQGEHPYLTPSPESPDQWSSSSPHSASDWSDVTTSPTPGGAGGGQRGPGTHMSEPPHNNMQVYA
Chain of Torsin-1A-interacting protein 2 (Homo sapiens) (Q8NFQ8 whole entry, looked up): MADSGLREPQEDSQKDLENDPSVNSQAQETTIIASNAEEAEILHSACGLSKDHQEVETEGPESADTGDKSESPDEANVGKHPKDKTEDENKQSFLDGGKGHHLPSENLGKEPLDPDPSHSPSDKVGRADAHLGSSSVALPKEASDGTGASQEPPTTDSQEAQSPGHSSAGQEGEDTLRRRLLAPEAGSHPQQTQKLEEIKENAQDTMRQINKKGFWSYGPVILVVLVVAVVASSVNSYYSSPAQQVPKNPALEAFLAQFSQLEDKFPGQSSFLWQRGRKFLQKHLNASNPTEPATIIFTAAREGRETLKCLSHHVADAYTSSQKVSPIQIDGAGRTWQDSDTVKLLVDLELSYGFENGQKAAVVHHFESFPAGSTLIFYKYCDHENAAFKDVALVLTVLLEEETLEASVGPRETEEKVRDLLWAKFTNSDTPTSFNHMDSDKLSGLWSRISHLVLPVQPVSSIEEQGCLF

Row | Structure (SMILES) | composite z-score [1] | composite z-score [2] | composite z-score [3] | composite z-score [4] | composite z-score [5] | composite z-score [6] | composite z-score [7] | z-score [8] | composite z-score [9] | composite z-score [10] | composite z-score [11] | z-score [12] | z-score [13] | z-score [14] | composite z-score [15] | z-score [16] | composite z-score [17] | composite z-score [18] | composite z-score [19] | composite z-score [20]
1 | CC(=O)NCCCC[C@@H]1NC(=O)[C@H]2C[C@@H](C(=O)NCCCCCN)[C@@H](c3ccc(O)cc3)N2C1=O | 0.392 | 0.861 | 0.007 | 0.198 | 1 | 0.0529 | 1.2 | -0.248 (inactive) | 0.418 | 0.141 | 1.07 | 0.447 (inactive) | -0.121 (inactive) | 1.01 (inactive) | 2.05 | -0.475 (inactive) | 0.0158 | 1.35 | 0.284 | 0.0209
2 | CC[C@@H](O[Si](C#C[Si](C(C)C)(C(C)C)C(C)C)(C(C)C)C(C)C)c1cn([C@H](CO)Cc2ccccc2)nn1 | -0.48 | 0.111 | -0.187 | 0.686 | 0.929 | 0.0252 | 0.846 | 0.355 (inactive) | 0.547 | -0.0994 | 1.34 | 1.57 (inactive) | 1.22 (inactive) | 0.532 (inactive) | 1.51 | 0.598 (inactive) | -0.232 | 0.715 | 0.907 | -0.0584
3 | COc1ccc(C(O)C2C=CC3C(=O)N(C)C(=O)C3N2Nc2ccccc2)cc1 (stereo not given) | 0.402 | 0.467 | 0.042 | 0.701 | 1.7 | 2.03 | 1.27 | 1.71 (inactive) | 0.791 | -0.271 | 1.29 | -0.0991 (inactive) | -0.546 (inactive) | 0.695 (inactive) | 3.3 | -0.238 (inactive) | 0.156 | -0.357 | 1.06 | 0.147
4 | CN1C(=O)C2C=CC(C(O)c3ccc([N+](=O)[O-])cc3)N(Nc3ccccc3)C2C1=O (stereo not given) | -0.001 | 0.135 | 0.235 | 0.889 | 1.62 | 1.75 | 1.16 | -0.439 (inactive) | 0.955 | -0.156 | 1.38 | 0.439 (inactive) | -0.184 (inactive) | 0.315 (inactive) | 3.25 | -1.69 (inactive) | 0.222 | -0.0487 | 1.03 | 0.0089
5 | Cc1ccc(S[C@]2(C(=O)NC3CC3)CC(=O)N(C3Cc4ccccc4C3)[C@@H]2c2ccc(CO)cc2I)cc1 | 0.851 | -0.1 | -0.133 | -0.0222 | -0.603 | 0.996 | 0.381 | -2.24 (inactive) | -0.228 | -0.286 | 0.198 | -0.192 (inactive) | -2.85 (inactive) | 3.27 (inactive) | 1.67 | 0.844 (inactive) | -0.0771 | -0.992 | -0.847 | -0.269

Source: PubChem BioAssay
